20 compounds from PubChem BioAssay (Tox21) can be followed below.

The nature of assay [1]: qHTS assay for small molecule agonists of the p53 signaling pathway (AID 651631; calls by dose curve; note: nearly all actives have a fitted effect of over 15% in size; note: potency is the fitted concentration of half-maximal effect). Put shortly: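 Read-out is beta-lactamase FRET fluorescence measured 2 h after substrate addition at room temperature, in HCT-116 cells with a p53 response element-driven reporter exposed to compounds for 16 h at 37 °C.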
A general note: Quantitative high-throughput screening tests each substance at several concentrations.

Assay [2] in a line: qHTS assay for small molecule agonists of the p53 signaling pathway - cell viability (AID 651633; calls by dose curve; note: nearly all actives have a fitted effect of over 30% in size; note: potency is the fitted concentration of half-maximal effect). The procedure, abridged:
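p53RE-bla cells were treated with compound for 16 hours at 37 C. Cytotoxicity was then measured as CellTiter-Glo luminescence after 30 min at room temperature.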

Assay [3] is described as follows: qHTS assay for small molecules that induce genotoxicity in human embryonic kidney cells expressing luciferase-tagged ATAD5 - cell viability (AID 651634; calls by dose curve; note: nearly all actives have a fitted effect of over 25% in size). Put shortly:
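Live-cell protease activity (CellTiter-Fluor, fluorescence) indicates viability. HEK293T cells with luciferase-tagged ATAD5; 15.5 hr compound treatment at 37C.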

Assay [4] can be described thus: qHTS assay for small molecule disruptors of the mitochondrial membrane potential - cell viability (AID 720634; calls by dose curve; note: nearly all actives have a fitted effect of over 20% in size; note: potency is the fitted concentration of half-maximal effect). The procedure, abridged: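 Human hepatoma HepG2 cells were treated for 1 hr with test chemicals, then given m-MPI dye and CellTiter-Glo. Cell viability reflects luminescence proportional to cellular ATP.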
A short description of assay [5]: qHTS assay to test for compound auto fluorescence at 590 nm (red) in HepG2 cells (AID 720674). Put shortly:
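HepG2 cells, 2,000 per well in MEM with 10% FBS, attached overnight at 37 C, then got 23 nL compound or DMSO. After 1 hr at 37 C, 5% CO2, red fluorescence was read at 540/590 nm against Rose Bengal sodium as reference.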

Assay [6] in a line: qHTS assay to test for compound auto fluorescence at 535 nm (green) in HepG2 cells (AID 720675).
The nature of assay [7]: qHTS assay to test for compound auto fluorescence at 460 nm (blue) in HEK293 cells (AID 720678). Put shortly:
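Measured: blue fluorescence (Ex 405/Em 460 nm) of compound-treated HEK293 cells, incubated overnight at 37C with 5% CO2 and scaled to triamterene equivalents.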

The nature of assay [8]: qHTS assay to test for compound auto fluorescence at 590 nm (red) in HEK293 cells (AID 720679). Put shortly:
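Using HEK293 cells at 2,000 per well, the screen added 23 nL of each compound after cell attachment and incubated overnight (37C, 5% CO2). The plate reader then captured red-label fluorescence, Ex/Em 540/590nm.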

Assay [9] in a line: qHTS assay for small molecule disruptors of the mitochondrial membrane potential (AID 720635). Note: potency is the fitted concentration of half-maximal effect. Put shortly:
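HepG2 cells exposed to compound 1 hr at 37C, then Mito-MPS dye 30 min. Ratio read of aggregate (540/590 nm) versus monomer (490/535 nm) fluorescence.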

A short description of assay [10]: qHTS assay for small molecules that induce genotoxicity in human embryonic kidney cells expressing luciferase-tagged ATAD5 (AID 651632). Note: nearly all actives have a fitted effect of over 15% in size. Put shortly:
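Genotoxicity read-out via ATAD5-luciferase: HEK293T cells, 16 hr compound incubation at 37C, Amplite detection.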

Inconclusive results are not listed. The source made the active and inactive calls. Unless noted, calls come from the whole dose curve; as a rule, active = well fitted curve in the direction sought with a large enough effect in the repeat runs; inconclusive = weak or mixed curves; inactive = no such curve, though single readings can be large; an effect the other way counts as inactive or inconclusive.

On to `Nc1ncnc2c1ncn2[C@@H]1O[C@H](COP(=O)(O)OP(=O)(O)OP(=O)(O)O)[C@@H](O)[C@H]1O`, for which the Potency in [1] is 26.6 µM (active); in assay [4], 9.44 µM (active). Besides, the Potency entry in assay [2], in [3], in assay [5], in assay [6], in assay [7] and in assay [8] was “inactive” in each case.

For `CCOC(=O)Cc1cccc(-c2cc(CCCCCCc3ccc(O[C@H]4O[C@H](COC(C)=O)[C@@H](OC(C)=O)[C@H](OC(C)=O)[C@@H]4OC(C)=O)c(-c4cccc(CC(=O)OCC)c4)c3)ccc2O[C@H]2O[C@H](COC(C)=O)[C@@H](OC(C)=O)[C@H](OC(C)=O)[C@@H]2OC(C)=O)c1`, the Potency result in assay [1], in assay [2], in [3], in [4], in [5] and in [6] was “inactive” each time. Moreover, the Potency entry in assay [7] and in [8] was “inactive” throughout.

Consider `Cc1ccc(/C(=C\CN2CCCC2)c2cccc(/C=C/C(=O)O)n2)cc1`, for which the Potency entry in [1], in [2], in assay [3], in [4], in assay [5] and in [6] was “inactive” in each case. Also, the Potency result in [7] and in assay [8] was “inactive” in each case.

`COc1ccc(CNCC(O)COc2ccc3[nH]c(=O)ccc3c2)cc1OC` (stereo not drawn): the Potency entry in [1], in [2], in [3], in assay [4], in assay [9] and in assay [5] was “inactive” throughout. The Potency entry in [6], in assay [7] and in [8] was “inactive” throughout.

In the case of `COc1cc(C)c(/C=C/C(C)=C/C=C/C(C)=C/C(=O)O)c(C)c1C`, the Potency in assay [1] was 29.8 µM (active). For the same compound, the Potency result in assay [10], in assay [3], in assay [4], in [9], in [5] and in assay [6] was “inactive” throughout. Further, the Potency result in assay [7] and in [8] was “inactive” in each case.

With `NC(Cc1ccccc1)C(=O)O` (stereo not drawn), the Potency result in [1], in assay [2], in assay [3], in assay [4], in assay [9] and in assay [5] was “inactive” in each case. Besides, the Potency entry in assay [6] and in assay [7] was “inactive” in each case.

`CC(C)(C)CC(=O)OCC(=O)[C@@]12OC(C)(C)O[C@@H]1C[C@H]1[C@@H]3CCC4=CC(=O)C=C[C@]4(C)[C@@]3(F)[C@@H](O)C[C@@]12C`: the Potency entry in [1], in assay [2], in assay [3], in [4], in assay [5] and in assay [6] was “inactive” throughout. In addition, the Potency result in assay [7] and in [8] was “inactive” each time. In addition, the Potency in assay [9] is 13.3 µM (active).

In the case of `COc1ccc(-c2noc(CC(=O)O)c2-c2ccc(OC)cc2)cc1`, the Potency result in assay [1], in [2], in assay [3], in [4], in assay [5] and in assay [6] was “inactive” each time. Also, the Potency entry in assay [7] and in [8] was “inactive” in each case.

On to `CC[C@@]1(O)C(=O)OCc2c1cc1n(c2=O)Cc2cc3c([N+](=O)[O-])cccc3nc2-1`, for which the Potency in assay [1] and in assay [2] was 0.473 µM (active) each time. Further, the Potency result in assay [10], in assay [4], in assay [5], in [6], in assay [7] and in assay [8] was “inactive” in each case.

On to `COc1cc([C@@H]2c3cc4c(cc3C(O[C@@H]3O[C@@H]5COC(c6cccs6)O[C@H]5[C@H](O)[C@H]3O)C3COC(=O)[C@@H]32)OCO4)cc(OC)c1O` (stereo partly drawn), for which the Potency in assay [1] is 0.376 µM (active). Moreover, the Potency result in [10], in assay [3], in [4], in assay [5], in [6] and in assay [7] was “inactive” throughout. In assay [8], the Potency entry was “inactive”.

For the compound `O=P(O)(O)C(Sc1ccc(Cl)cc1)P(=O)(O)O`, the Potency result in assay [1], in [2], in assay [3], in assay [4], in assay [9] and in [5] was “inactive” throughout. The Potency result in [6] and in assay [7] was “inactive” throughout.

For the compound `O=C(O)c1cc2ccccc2c(Cc2c(O)c(C(=O)O)cc3ccccc23)c1O`, the Potency entry in assay [1], in assay [10], in [3], in assay [4], in assay [5] and in assay [6] was “inactive” each time. The Potency result in [7] was “inactive”.

Turning to `CN1c2cc(O)c(N=NC(N)=O)cc2CC1S(=O)(=O)O` (stereo not drawn), the Potency entry in assay [1], in assay [10], in assay [2], in [4], in assay [5] and in assay [6] was “inactive” throughout. The Potency entry in [7] and in assay [8] was “inactive” in each case.

With `CS(=O)(=O)Nc1cc2occ(NC=O)c(=O)c2cc1Oc1ccccc1`, the Potency entry in assay [1], in assay [10], in assay [2], in [4], in assay [5] and in assay [6] was “inactive” throughout. The Potency entry in assay [7] and in assay [8] was “inactive” each time.

Regarding `Cc1nnc(C(C)C)n1C1C[C@H]2CC[C@@H](C1)N2CC[C@H](NC(=O)C1CCC(F)(F)CC1)c1ccccc1` (stereo partly drawn), the Potency result in [1], in assay [2], in [3], in [4], in assay [5] and in assay [6] was “inactive” each time. The Potency result in [7] and in assay [8] was “inactive” throughout.

Regarding `C[C@]12C=CC(=O)C=C1CC[C@@H]1[C@@H]2[C@@H](O)C[C@@]2(C)[C@H]1CC[C@]2(O)C(=O)COC(=O)CCC(=O)O`, the Potency entry in [1], in assay [2], in assay [3], in assay [4], in assay [5] and in [6] was “inactive” throughout. In addition, the Potency entry in [7] and in assay [8] was “inactive” throughout.

As for `C[C@@H]1C/C=C/C=C/C=C/C=C/[C@H](O[C@@H]2O[C@H](C)[C@@H](O)[C@H](N)[C@@H]2O)C[C@@H]2O[C@](O)(C[C@@H](O)C[C@H]3O[C@@H]3/C=C/C(=O)O1)C[C@H](O)[C@H]2C(=O)O`, the Potency entry in assay [1], in [2], in [3], in [4], in assay [9] and in assay [5] was “inactive” in each case. The Potency result in [6], in [7] and in [8] was “inactive” each time.

With `CNC(C)CCC=C(C)C` (stereo not drawn), the Potency entry in assay [10], in assay [2], in assay [3], in assay [4], in [9] and in [5] was “inactive” each time. For the same compound, the Potency result in assay [6] and in assay [7] was “inactive” throughout.

`O=[N+]([O-])O[C@@H]1CO[C@H]2[C@@H]1OC[C@@H]2O`: the Potency result in [10], in [2], in assay [3], in assay [4], in [9] and in [5] was “inactive” throughout. Moreover, the Potency entry in [6], in assay [7] and in assay [8] was “inactive” throughout.

In the case of `O=c1[nH]cnc2[nH]cc(CN3CCCCC3)c12`, the Potency entry in [1], in [2], in assay [4], in [5], in assay [6] and in [7] was “inactive” throughout. For the same compound, in [8], the Potency result was “inactive”.
